Screening results deposited in PubChem BioAssay by The Scripps Research Institute Molecular Screening Center.
Shown are actives, neighbours in structure and some others; about 4.6% of the full set was active somewhere.
DAX1 inh-1 – DAX1 (NR0B1) inhibitors, primary screen, cell-based, HEK293, Gal4-DAX1, luciferase luminescence | hit rate 0.99% among 340,000 | HEK293 Gal4-DAX1 luciferase reporter | AID 504766, 2011 | Nuclear receptor subfamily 0 group B member 1 (Homo sapiens), P51843 | inhibition, % at 6.75 µM;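 active = inhibition above the mean over all tested compounds plus 3 SD, cut at about 4.2% in these data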;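 note: 0% = DAX1-transfected cells with DMSO and 100% = empty-vector control cells with DMSO; inhibition shows as a rise in luminescence from relieved DAX1 repression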
Target sequence (P51843 207-470 limits assumed): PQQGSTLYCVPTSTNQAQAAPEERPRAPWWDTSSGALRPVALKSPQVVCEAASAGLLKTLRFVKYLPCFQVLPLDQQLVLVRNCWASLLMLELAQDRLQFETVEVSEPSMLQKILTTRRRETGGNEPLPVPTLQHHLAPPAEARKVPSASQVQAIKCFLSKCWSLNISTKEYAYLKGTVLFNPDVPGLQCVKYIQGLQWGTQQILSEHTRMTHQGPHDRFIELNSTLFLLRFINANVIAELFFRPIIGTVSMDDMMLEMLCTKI
hcDAF-12 act – H. contortus DAF-12 nuclear receptor activators, primary screen, cell-based, luminescence, HEK293, lit1-tk-luc reporter; HEK293 hcDAF-12 lit1-tk-luc reporter; 0% DMSO, 100% Δ7-dafachronic acid; activation, % at 6.8 µM; hit rate 1.4% among 370,000;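 active = activation above the mean of all tested compounds plus 3 SD, cut at about 5.5% in these data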;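 note: 100% = response to 3 µM Δ7-dafachronic acid high control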
ssDAF-12 act – S. stercoralis DAF-12 nuclear receptor activators, primary screen, cell-based, luminescence, HEK293, GRIP1 co-expression, lit1-tk-luc; Nuclear hormone receptor DAF-12 (Strongyloides stercoralis); activation, % at 6.8 µM; AID 652126, 2013; HEK293 ssDAF-12/GRIP1 lit1-tk-luc reporter; % of 3 µM dafachronic acid response; hit rate 1% among 370,000;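 active = activation above the mean over all tested compounds plus 3 SD, cut at about 0.9% in these data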;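 note: 0% = DMSO-only wells and 100% = 3 µM delta7-dafachronic acid wells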
Wee1 stabilizer – Wee1 degradation inhibitors, primary screen, cell-based, HeLa, Wee1K328M-luciferase, luminescence. HeLa Luc-Wee1K328M stability; 100% = proteasome inhibitor MG132 effect. reporter increase, % at 5 µM. hit rate 1.2% among 220,000;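 active = activation above the mean of all tested compounds plus 3 SD, set per screening run, cut at about 8.8% in these data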;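 note: cells exposed to compound for 20 h before luminescence read; 0% = DMSO alone and 100% = MG132 at 30 µM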
DAX1 inh-2 – DAX1 (NR0B1) inhibitors on StAR promoter, primary screen, cell-based, luminescence, SF-1 (NR5A1), full-length DAX-1; inhibition, % at 6.8 µM; hit rate 1.1% among 370,000; HEK293T StAR-luciferase reporter, SF-1/DAX-1 repression relief;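 active = inhibition above the mean over all tested compounds plus 3 SD, cut at about 3.6% in these data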;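 note: 0% = DAX-1 cells with DMSO and 100% = cells lacking DAX-1 with DMSO; higher inhibition means more luminescence from relief of DAX-1 repression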
hgDAF12 agonist – H. glycines DAF-12 receptor agonists, primary screen, cell-based, luminescence, HEK293, GAL4 fusion, UAS-luciferase | Nuclear hormone receptor DAF-12 (Heterodera glycines), GAL4 fusion | HEK293 GAL4-hgDAF12 UAS-luciferase reporter, agonist luminescence; normalized to butyrate control | activation, % at 6.8 µM | hit rate 1.8% among 370,000;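 active = activation above a cutoff set at the mean of all screened compounds plus 3 SD, cut at about 10% in these data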;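 note: 0% = DMSO wells and 100% = sodium butyrate wells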
hgDAF12 conf – H. glycines DAF-12 receptor agonists, confirmation, cell-based, luminescence, HEK293, GAL4-LBD fusion; hit rate 80% among 3,300; shares compounds with hgDAF12 agonist; activation, % at 6.8 µM; HEK293 GAL4-hgDAF12 luciferase reporter, agonist mode; percent of butyrate response;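 active = mean activation over triplicate wells above the hit cutoff derived from the earlier primary screen, cut at about 11% in these data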;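 note: 0% = DMSO low control and 100% = 2 mM sodium butyrate high control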
LXR ag 2 – LXR agonists, Gal4 luciferase reporter, confirmation, counter-screen for hgDAF-12 agonist project, cell-based, luminescence, HEK293, H. glycines campaign. activation, % at 6.8 µM. AID 743051, 2013. shares compounds with hgDAF12 agonist. 24 h. 3,300 tested, under 10 active;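 active = mean activation of the triplicate above a set limit carried over from the primary screen, none filed active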
An asterisk follows results filed as active; nt = no result shown.

SMILES | DAX1 inh-1 | hcDAF-12 act | ssDAF-12 act | Wee1 stabilizer | DAX1 inh-2 | hgDAF12 agonist | hgDAF12 conf | LXR ag 2
CCC(CC)c1nnc(NC(=O)C2COc3ccccc3O2)s1 (centres undefined) | 2 | 3 | -1 | 2 | 2 | 14* | 6 | 1
Cc1ccc(NC(=O)c2ccc3snnc3c2)cc1 | 0 | 2 | -1 | 0 | 2 | 16* | 16* | 0
CCn1c(C(O)c2ccccc2)nc2ccccc21 (centres undefined) | 2 | -1 | -1 | 0 | -1 | 1 | nt | nt
O=C1c2ccccc2C(=O)N1CCCc1c[nH]c2ccccc12 | 0 | 0 | -1 | -2 | 1 | 0 | nt | nt
Cc1ccc(CNC(=O)c2cc(C)nn2-c2ccccc2)cc1 | 2 | -3 | -2 | 3 | 1 | -2 | nt | nt
O=C(CCSc1ccccc1)N1CCOCC1 | 2 | 5 | -1 | -2 | 2 | 10 | nt | nt
O=C(Nc1ncc([N+](=O)[O-])s1)c1cccc([N+](=O)[O-])c1 | 4.6* | 5.9* | 0 | 6 | 1 | 14* | 9 | 1
c1ccc(-c2csc(NC3CCCCC3)n2)cc1 | 1 | 4 | 0 | nt | 3 | 20* | 25* | 1
c1ccc(OCc2nc(-c3cccs3)no2)cc1 | 2 | 4 | 0 | 2 | 2 | 16* | 13* | 0
COc1ccc(C(=O)N2CCC(C)(C(=O)O)C2)cc1OC (centres undefined) | nt | 0 | 0 | nt | -1 | 0 | nt | nt
O=c1[nH]c2ccccc2nc1-c1ccccc1 | 0 | 0 | 0 | -1 | 1 | 16* | 7 | 0
O=C(Nc1ccccc1)c1ccc(-c2ccccc2Cl)o1 | 4 | 5 | 0 | 6 | 3 | 13* | 13* | 0
COc1ccc(NC(=O)C(Cl)=C(Cl)Cl)cn1 | -1 | -1 | -2 | 0 | 0 | -2 | nt | nt
OC[C@@H]1CN(Cc2ccncc2)C[C@H](n2cnc3c(NCc4ccncc4)ncnc32)O1 | nt | -1 | -1 | nt | 0 | 1 | nt | nt
N#Cc1c(N)n(C2OC(CO)C(O)C2O)c2ncnc(N)c12 (centres undefined) | 3 | 0 | -2 | nt | -6 | 1 | nt | nt
COc1ccc(Nc2nnc(-c3ccc4c(c3)OCO4)o2)cc1 | nt | 5.8* | 1.5* | nt | 3 | 22* | 18* | 1
CC1CCN(c2ccc(C(=O)O)cc2NS(=O)(=O)c2ccccc2)CC1 | nt | -3 | -2 | nt | 0 | -1 | nt | nt
CN(CC(=O)Nc1ccc(OC(F)(F)F)cc1)C(=O)c1ccccc1SCC(=O)N1CCCC1 | 0 | -1 | -1 | nt | -2 | 0 | nt | nt
O=C(CCCCCNC(=O)N1CCn2c1nc1ccccc12)N[C@@H](C(=O)O)c1ccccc1 | 1 | -1 | 0 | nt | 0 | 1 | nt | nt
C=CCN=Cc1sc2ccc(OCC)cc2c1O | nt | 5.6* | 0 | 4 | 3 | 14* | 10 | 0
